Test results taken from PubChem BioAssay.
Results with a measured potency or affinity are listed apart. The source made the active and inactive calls. The rule behind the calls is not given here.

Experiment: HepG2 cell cytotoxicity, dose response, cytotoxicity control, plate reader, cherry-pick, antagonist series (AID 743416)
Settings: series mostly up to 26 µM
For `Clc1ccc(-c2cc(-c3ccccn3)on2)c(Cl)c1`, the outcome was “inactive”. In the case of `Cc1ccc(Nc2nc3ccccc3s2)c(C)c1`, the outcome is reported as “inactive”. With `N#Cc1cccc(-c2ccc(C3[C@@H]4CN(C(=O)c5ccccn5)C[C@H]3N4)cc2)c1` (some centres undefined) the outcome was “inactive”. In the case of `O=C1CC(c2ccc3c(c2)OCO3)Sc2nc3ccccc3n21` (centres undefined), the outcome is reported as “inactive”. With `CN(C(=O)COC(=O)c1nc(Cl)c(Cl)c(Cl)c1Cl)C1CCS(=O)(=O)C1` (centres undefined) the outcome was “inactive”. In the case of `CCOc1ccc(-c2cnc3ccccc3n2)cc1`, the outcome is reported as “inactive”. In the case of `N#C[C@@H]1[C@H](c2ccc(C#Cc3ccccc3F)cc2)[C@@H](CO)N1C(=O)C1CC1`, the outcome is reported as “inactive”. With `Cc1cccc(-c2ccc([C@H]3[C@@H](CO)N4CCCCN(C(=O)c5ccncc5)C[C@@H]34)cc2)c1` the outcome was “inactive”. For `O=C(Nc1ccc(Cl)cc1)Nc1ccccc1C(=O)O`, the outcome was “inactive”. In the case of `CCc1ccc2oc(-c3ccc(N)cc3)nc2c1`, the outcome is reported as “inactive”. With `C[C@H]1CCCCO[C@@H](CN(C)C(=O)Nc2ccc(F)cc2)[C@@H](C)CN([C@@H](C)CO)C(=O)c2cc(NC(=O)C3CCCCC3)ccc2O1` the outcome was “inactive”. With `COc1cc(SC)ccc1C(=O)Nc1nc(C)cs1` the outcome was “inactive”. In the case of `COc1ccc(Nc2ncc(F)c(N3CCOCC3)n2)cc1`, the outcome is reported as “inactive”. With `Cc1cccc(-c2ccc([C@H]3[C@@H](CO)N4CCCCN(C(=O)c5cccnc5)C[C@@H]34)cc2)c1` the outcome was “inactive”. With `O=C(COc1ccc2c(c1)CCC2)Nc1ccccn1` the outcome was “inactive”. With `CC(C)CCn1cnc2c(oc3nc4c(cc32)CCCC4)c1=O` the outcome was “inactive”. For `COCCOc1cc(NCc2ccccc2)c2ncn(C(C)C)c2c1`, the outcome was “inactive”. With `COC(=O)c1ccc2nc(-c3ccc4c(c3)OCO4)cn2c1` the outcome was “inactive”. With `COc1ccc(S(=O)(=O)Nc2ccc3c(c2)C(=O)N([C@@H](C)CO)C[C@@H](C)[C@H](CN(C)C(=O)Nc2cccc4ccccc24)OCCCC[C@H](C)O3)cc1` the outcome was “inactive”. In the case of `Cc1cc(C(=O)CSc2nnc3ccccn23)c(C)n1-c1ccccc1`, the outcome is reported as “inactive”. With `CN1c2ccc(-c3ccc(F)cc3)cc2[C@H]2[C@H](CCN2C(=O)Nc2ccc(F)cc2)[C@H]1CO` the outcome was “inactive”. For `Nc1nccc(-c2cc(-c3ccc(Cl)cc3Cl)no2)n1`, the outcome was “inactive”. For `Cc1ccc(C)c(S(=O)(=O)N(C(=O)c2ccncc2)c2ccc(OC(=O)c3ccncc3)cc2)c1`, the outcome was “inactive”. With `Cc1ccc(S(=O)(=O)N2CCCCC2)cc1NC(=O)c1ccc2c(=O)n3c(nc2c1)CCCCC3` the outcome was “inactive”. In the case of `CCOc1ccc(C(=O)Nc2nnc(SCC(=O)NCC3CCCO3)s2)cc1` (centres undefined), the outcome is reported as “inactive”. In the case of `C[C@@H]1CN([C@@H](C)CO)C(=O)c2cccc(NC(=O)Nc3ccc(C(F)(F)F)cc3)c2O[C@@H]1CN(C)C(=O)Nc1cccc2ccccc12`, the outcome is reported as “inactive”. For `O=C(O)c1cccc(COc2ccc(CO)cc2Cl)c1`, the outcome was “inactive”. In the case of `COc1cccc(NC(=O)Nc2cccc(C(=O)O)c2)c1`, the outcome is reported as “inactive”. For `CCCCNc1c(-c2cccc(-c3cc(C(C)=O)cs3)c2)nc2ccc(C)cn12`, the outcome was “inactive”. With `O=C(c1ccccc1)N1CCSc2sccc2C1=O` the outcome was “inactive”. With `Cc1cnc(NC(=O)COc2ccccc2Cl)s1` the outcome was “inactive”. With `O=C(Nc1ccc(Cl)cc1Cl)c1ccc2c(c1)OCCO2` the outcome was “inactive”. For `CC(=O)c1ccc(NC(=O)c2noc3c2CCC3)cc1`, the outcome was “inactive”. For `CC1CCCN(c2ncnc3c2cnn3-c2ccc(Cl)cc2)C1` (centres undefined), the outcome was “inactive”. In the case of `C[C@H](CO)N1C[C@H](C)[C@H](CN(C)C(=O)Nc2ccccc2)OCCCC[C@H](C)Oc2ccc(NC(=O)Nc3ccc4c(c3)OCO4)cc2C1=O`, the outcome is reported as “inactive”. In the case of `CO[C@@H]1CN(C)C(=O)c2cc(NC(C)=O)ccc2OC[C@@H](C)N(Cc2ccc(F)cc2)C[C@@H]1C`, the outcome is reported as “inactive”. With `Cc1ccc(C(=O)Nc2ccc3c(c2)OCCO3)cc1` the outcome was “inactive”. With `CN(C)c1cccc(C(=O)Nc2nc3ccccc3[nH]2)c1` the outcome was “inactive”. In the case of `O=c1[nH]c(CSc2ccccn2)nc2c1oc1ccccc12`, the outcome is reported as “inactive”.
